Rows were chosen to be rich in hits. Some 7.5% of all compounds tested hit in one or more screens of this group.
HCMV antiviral: blocks human cytomegalovirus replication; 4.5% of 410,000 active; HFF cells, HCMV-luciferase reporter, 72 h; hits give low values; activity change, negative = inhibition, % at 57.5 µM; in the data active means activity change below about -60%; inconclusive means no clear call, values can overlap the other calls; inactive means above about -39%
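Steps: HFFs plated, 16 h 37C; compounds added; HCMV-luciferase added to MOI 1 PFU/cell; 72 h 37C; OneGlo reagent, 5 min room temperature; luminescence read, normalized to controls.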
Vaccinia Venus: vaccinia inhibition (Venus reporter); Vaccinia virus Venus reporter expression, fluorescence; Potency, µM (titrated, usually from 36.5 µM), without a hit: at the top dose activity change, negative = inhibition, usual class: inhibitors; 0.46% of 330,000 active; calls by dose curve; tested in A549 cells; further: potency means the concentration at half of the fitted maximal effect; nearly all actives have a fitted effect of over 30% in size
FBPA Giardia inh: Giardia lamblia aldolase inhibition | 0.71% of 290,000 active | A8B2U2 | Potency, µM (top dose mostly 59.6 µM), for inactives: top-dose activity, negative = inhibition, usual class: inhibitors | purified Giardia FBPA; further: potency means the concentration at half of the fitted maximal effect; nearly all actives have a fitted effect of over 55% in size
Target sequence (A8B2U2 whole entry, looked up): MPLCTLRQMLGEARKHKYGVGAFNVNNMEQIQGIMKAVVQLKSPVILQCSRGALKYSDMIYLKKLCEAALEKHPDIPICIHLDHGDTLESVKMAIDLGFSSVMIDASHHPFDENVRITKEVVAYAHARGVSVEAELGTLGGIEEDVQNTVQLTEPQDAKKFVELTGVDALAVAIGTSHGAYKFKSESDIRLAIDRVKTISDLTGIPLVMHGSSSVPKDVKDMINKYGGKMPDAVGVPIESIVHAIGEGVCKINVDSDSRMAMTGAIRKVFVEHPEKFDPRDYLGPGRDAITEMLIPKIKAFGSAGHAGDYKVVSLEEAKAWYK
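40 nM FBPA preincubated 10 min at RT with compound (up to 57.5 uM final), then substrate plus GAPDH/TPI/NAD/arsenate coupling and diaphorase/resazurin added. Fluorescence read after 20 min at RT, 525/598 nm.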
HCV inh: inhibitors of hepatitis C virus infection; Huh7.5.1 HCVcc-Cre infection, luciferase reporter, 44 h; Potency, µM (doses to about 41.8 µM), for the others: at the highest dose activity change, negative = inhibition, hits mostly inhibitors; 3.4% of 340,000 active; AID 651820; further: potency means the concentration at half of the fitted maximal effect
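Whole-lifecycle infectious HCVcc-Cre system; cells 1,000/well, compound then virus (~0.5 moi) added 4 h after plating, 44 h culture. Luciferase read 15 sec following 15 min substrate incubation, room temp.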
Vaccinia mCherry: vaccinia inhibition (mCherry reporter); Vaccinia virus mCherry reporter infection, fluorescence; Potency, µM (top dose mostly 36.5 µM), for inactives: at the top dose activity change, negative = inhibition, hits mostly inhibitors; 0.63% of 310,000 active; calls by dose curve; tested in A549 cells; further: potency means the concentration at half of the fitted maximal effect; nearly all actives have a fitted effect of over 35% in size
FMDV inh: blocks foot and mouth disease virus. 1.2% of 410,000 active. FMDV antiviral cell-based qHTS. Potency, µM (doses to about 57.9 µM), for the others: at the highest dose activity change, negative = inhibition, actives largely listed as inhibitors; calls by dose curve; tested in HEK293T cells; further: read-out not given here; potency means the concentration at half of the fitted maximal effect; nearly all actives have a fitted effect of over 45% in size
The depositor's hits bear a star; i = inactive; u = inconclusive; x = not tested or not shown; ! = not confirmed by another sample; [ ] = remark or other dose. Unless noted, the call rests on the fitted dose curve; in most records, active means well fitted curve in the direction sought with a large enough effect; inconclusive means small, poorly fitted or top-dose-only effect, or another doubt; inactive means no such curve, though single readings can be large; an effect the other way counts as inactive or inconclusive. On the % scale 0 is the no-effect control and ±100 the full control effect.

SMILES | HCMV antiviral | Vaccinia Venus | FBPA Giardia inh | HCV inh | Vaccinia mCherry | FMDV inh
O=C(C[n+]1c2ccccc2cc2ccccc21)c1ccc(F)cc1 | x | 3% | x | x | 29% | x
O=C(CNC(=O)c1ccc(Br)o1)NCC(=O)OCc1ccccc1 | -7 | -16% | x | 23% | -13% | 8%
CCCCCCCCCOC(=O)CNc1nc(C#N)nc(NCC(=O)OCCCCCCCCC)n1 | x | -9% | x | x | -12% | x
Cc1nc2ccccn2c1C(=O)NC1CCCc2ccccc21 (centres undefined) | -72* | -27% | 4% | 7.1µM* | u | u
O=C1Cc2c([nH]c3ccc([N+](=O)[O-])cc23)-c2ccccc2N1 | -98* | u | x | u | 1.3µM* | 50%
COc1ccccc1NC(=S)Nc1cccc2cnccc12 | -79* | -10% | u | 10µM* | -16% | u
Cc1c(C(=O)NCc2ccc(Cl)cc2)oc2ccc3c(c12)C(=O)CC(C)(C)O3 | -18 | -23% | x | x | -18% | 31%
S=C(Nc1ccc(Cl)cc1)Nc1cccc2cnccc12 | -98* | 0% | 1.6µM* | u | -10% | -6%
CCOc1cccc(CNCCc2c(C)[nH]c3ccc(OC(F)(F)F)cc23)c1O | -101* | 10µM* | -30% | u | u | 14µM*
CCCn1nnc(NC(=S)NC(=O)Cc2ccccc2)n1 | 31 | u | u | 0% | 2.2µM* | 12%
CC(C)NS(=O)(=O)c1ccc2[nH]c3nc(SCC(=O)Nc4ccc(F)c(F)c4)nnc3c2c1 | x | -8% | x | x | -19% | x
S=C(NCc1ccccc1Cl)Nc1ccccc1Cl | -9 | x | -3% | -20% | x | 34%
C/C(=N\NC(=O)COc1ccccc1-c1ccccc1)c1ccccn1 | -98* | u | 5% | 5µM* | u | u
Cc1cc(C)nc(NS(=O)(=O)c2ccc(NC(=S)NC(=O)CC(C)C)cc2)n1 | 69 | 11µM* | 0% | 22% | 11µM* | 110%
S=C(Nc1cccnc1)Nc1cccc2cnccc12 | -36 | -5% | u | -8% | -7% | 3%
Fc1ccc(NC(=S)Nc2cccc3cnccc23)cc1 | -32 | 6% | 2.8µM* | -26% | -4% | -10%
CNC(=O)C(=O)NCC1OCCN1S(=O)(=O)c1ccc([N+](=O)[O-])cc1 (centres undefined) | -1 | u | -6% | 19% | -22% | -16%
O=C(Nc1cc(Cl)ccc1Cl)c1cc2nc(-c3ccc4c(c3)OCO4)cc(C(F)(F)F)n2n1 | 13 | -2% | x | x | -14% | -19%
Cc1noc(C)c1-c1nc(CS(=O)(=O)c2ccc(F)cc2)no1 | 25 | x | 5% | -2% | x | -6%
O=C(Nc1ccc(S(=O)(=O)N2CCCC2)cc1)c1ccc(OCC2CCCO2)cc1 (centres undefined) | -88* | -14% | -3% | 11µM* | -4% | 18µM*
O=C1C=CC(=NN=C(c2ccccc2)c2ccccc2)C=C1 | -80* | -4% | x | x | -7% | 3%
CC(=O)Nc1ccc(Oc2ncccn2)cc1 | x | 14% | 5% | x | x | x
Cc1cc(C=O)c(C)c2c1[nH]c1ccccc12 | -4 | -19% | x | -26% | -11% | 4%
CCCc1cc(=O)oc2cc(OCC(=O)NCCN3CCOCC3)c(Cl)cc12 | -79* | -12% | x | x | i | -19%
COc1ccc(N2CCN(S(=O)(=O)c3ccc4c(c3)CC(C)N4C(=O)C3CC3)CC2)cc1 (centres undefined) | u | -1% | 2% | u | -7% | -22%
COC(=O)c1ccccc1NC(=S)N(Cc1ccc2c(c1)OCO2)Cc1cc2cc(OC)ccc2[nH]c1=O | u | -8% | -5% | 11µM* | -18% | -11%
CCOC(=O)c1c(-c2ccc(F)cc2)csc1NC(=O)C1CCCO1 (centres undefined) | -60* | -2% | -1% | -16% | -9% | -27%

Compound activity from PubChem.
